HT1080-NT tox: qHTS for induction of synthetic lethality in tumor cells producing 2HG: qHTS for the HT-1080-NT fibrosarcoma cell line | AID 686970, 2013 | HT-1080-NT fibrosarcoma viability, CellTiter-Glo ATP luminescence, 48 h | actives 1.6% (n = 360,000) | Potency, µM (highest dose often 46.1 µM), without a hit: top-dose activity, negative = less viability, hits mostly cytotoxic;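 also: NT is the 2HG producing partner of a matched IDH1 knockdown line; 0% = DMSO-treated cells and -100% = media-only wells without cells; nearly all actives have a fitted effect of over 55% in size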
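HT-1080-NT; 750 cells/well; 5% FBS RPMI; 48 h compound, 37 degrees C; CellTiter-Glo luminescence; curve fitting and curve-class assignment.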
MCF10A rereplic: A quantitative high throughput screen for small molecules that induce DNA re-replication in MCF 10a normal breast cells; MCF 10A DNA re-replication, Hoechst nuclear intensity, 48 h; Potency, µM (top dose mostly 46.1 µM), inactives show top-dose activity, positive = re-replication, usual class: activators; actives 2.9% (n = 350,000); also: % of control where 0% means no effect; nearly all actives have a fitted effect of over 50% in size
HT1080 IDH1KD tx: qHTS for induction of synthetic lethality in tumor cells producing 2HG: qHTS for the HT-1080-IDH1KD cell line. HT-1080 IDH1 knockdown viability, ATP luminescence, 48 h. Potency, µM (series often up to 46.1 µM), for the others: top-dose activity, negative = toxicity, most hits filed as cytotoxic. actives 2% (n = 360,000);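 also: 0% = DMSO wells and -100% = cell-free medium wells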
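IDH1KD HT-1080 cells, 750/well, RPMI + 5% FBS; compound pinned after 2 h settling; 48 h, 37 °C; CellTiter-Glo luminescence; % activity normalised to DMSO and no-cell wells; curves fitted, classed by r2 and efficacy.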
KB-3-1 tox: qHTS assay for MDR1-selective chemotherapeutics: Primary screen using the parental adenocarcinoma cell KB-3-1; KB-3-1 viability, CellTiter-Glo ATP luminescence, 72 h; Potency, µM (titrated, usually from 46.1 µM), hits mostly cytotoxic; actives 1.4% (n = 400,000); AID 1347075, 2019; also: % is scaled to controls: 0 for no effect and ±100 for the full control effect; nearly all actives have a fitted effect of over 60% in size
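KB-3-1 cells, DMEM (no phenol red) + 10% FBS; compound by pin transfer, 72 h, 37 °C. Readout: CellTiter-Glo luminescence after 10 min. Data normalized, curve-fitted.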
KB-V1 MDR tox: qHTS assay for MDR1-selective chemotherapeutics: Primary screen using the drug-selected MDR subline cells KB-V1; KB-V1 MDR cells viability, CellTiter-Glo, 72 h; Potency, µM (series often up to 46.1 µM), actives largely listed as cytotoxic; actives 3.4% (n = 400,000); AID 1347076, 2019; also: % is scaled to controls: 0 for no effect and ±100 for the full control effect; nearly all actives have a fitted effect of over 60% in size
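Readout: CellTiter-Glo luminescence, 10 min after addition. Cells: KB-V1 MDR subline, 72 h at 37 degrees C with compound. Analysis: corrected, normalized data fitted to concentration-effect curves.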
SW480 rerep: A quantitative high throughput screen for small molecules that induce DNA re-replication in SW480 colon adenocarcinoma cells. SW480 DNA re-replication, Hoechst DNA content imaging, 48 h. AID 624297, 2012. actives 1.8% (n = 340,000). Potency, µM (top dose mostly 46.1 µM), for the others: top-dose re-replication activation, actives largely listed as activators; also: % of control where 0% means no effect; nearly all actives have a fitted effect of over 55% in size
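First, 250 cells per well were seeded. Next, compound or vehicle (23 nL) was pinned in, plates sat 48 hr at 37 C. Finally Hoechst was added for 40 min before fluorescence scanning.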
* hit, by the source's call; [ ] = remark or other dose. Rows were chosen to be rich in hits. Some 8% of all compounds tested hit in one or more screens of this group. Calls follow the shape of the dose curve; as a rule, active = well fitted curve in the direction sought with a large enough effect; inconclusive = small, poorly fitted or top-dose-only effect, or another doubt; inactive = no such curve, though single readings can be large; an effect the other way counts as inactive or inconclusive. Potency is read from the fitted curve at half-maximal effect.

For O=S(=O)(c1ccc(Cl)cc1)N1CCN(c2nc(-c3ccccc3)nc3ccccc23)CC1 the results were KB-3-1 tox inactive and KB-V1 MDR tox inactive.
Screening CCc1nc(NCCc2ccccn2)c2nnn(Cc3ccccc3F)c2n1 returned HT1080-NT tox 0%, MCF10A rereplic inconclusive, HT1080 IDH1KD tx -5%, KB-3-1 tox inactive, KB-V1 MDR tox inactive and SW480 rerep -11%.
`COCCNc1nc(-c2ccc(OC)cc2)c(-c2ccc(OC)cc2)s1` gave HT1080-NT tox -11%, MCF10A rereplic inconclusive, HT1080 IDH1KD tx 0%, KB-3-1 tox inactive, KB-V1 MDR tox inactive and SW480 rerep -97%.
Screening Cc1cc([N+](=O)[O-])ccc1-c1ccc(C2Nc3ccccc3C(=O)N2O)o1 (centres undefined) returned HT1080-NT tox inconclusive, MCF10A rereplic 10µM*, HT1080 IDH1KD tx 7.1µM*, KB-3-1 tox 23µM*, KB-V1 MDR tox inactive and SW480 rerep inconclusive.
For CCOc1ccc(CSC(=N)N)cc1Cl the results were HT1080-NT tox -6%, MCF10A rereplic 18µM*, HT1080 IDH1KD tx -11%, KB-3-1 tox inactive, KB-V1 MDR tox inactive and SW480 rerep inconclusive.
Screening CC1(C)CC(=O)C2=C(C1)NC1=C(C(=O)c3ccccc31)C2c1ccccc1 (centres undefined) returned HT1080-NT tox -5%, MCF10A rereplic 16%, HT1080 IDH1KD tx -18%, KB-3-1 tox inconclusive, KB-V1 MDR tox 16µM* and SW480 rerep 0%.
COc1cc(C(CC(=O)Nc2cc(C)ccc2C)N2Cc3ccccc3C2=O)cc(OC)c1OC (centres undefined) was read as KB-3-1 tox inactive and KB-V1 MDR tox inactive.
Screening Cc1cc(N/N=C/c2ccccc2Cl)nc(NCc2ccccc2)n1 returned HT1080-NT tox inconclusive, MCF10A rereplic 16µM*, HT1080 IDH1KD tx inconclusive, KB-3-1 tox inconclusive, KB-V1 MDR tox inconclusive and SW480 rerep inconclusive.
`Cc1cc(C)nc(/N=C(\N)Nc2ccc(-c3ccccc3)cc2)n1` gave HT1080-NT tox 16µM*, MCF10A rereplic inconclusive, HT1080 IDH1KD tx 16µM*, KB-3-1 tox 16µM*, KB-V1 MDR tox 16µM* and SW480 rerep 12%.
For CN(C)N=Nc1nc2c(c(=O)n(C)c(=O)n2C)n1CC1CO1 (centres undefined) the results were HT1080-NT tox inconclusive, MCF10A rereplic 16µM*, HT1080 IDH1KD tx inconclusive, KB-3-1 tox inconclusive, KB-V1 MDR tox inactive and SW480 rerep 16µM*.
For CN(C)CC/C=C1/c2ccccc2Sc2c(O)cc(Cl)cc21 the results were HT1080-NT tox inconclusive, MCF10A rereplic 27%, HT1080 IDH1KD tx 23µM*, KB-3-1 tox inconclusive, KB-V1 MDR tox 15µM* and SW480 rerep inconclusive.
Screening CCCS(=O)(=O)Nc1cc(-c2cn3cccc(C)c3n2)ccc1C returned KB-3-1 tox inactive and KB-V1 MDR tox inactive.
Screening CC(=O)c1c(C)[nH]c(C(=O)CSc2nnc(-c3cccs3)n2Cc2ccccc2)c1C returned HT1080-NT tox 1%, MCF10A rereplic 21µM*, HT1080 IDH1KD tx -28%, KB-3-1 tox inactive, KB-V1 MDR tox 5.8µM* and SW480 rerep 20%.
Screening N#CCSc1nnc(COc2cccc3ccccc23)n1-c1ccccc1 returned HT1080-NT tox inconclusive, MCF10A rereplic inconclusive, HT1080 IDH1KD tx inconclusive, KB-3-1 tox 16µM*, KB-V1 MDR tox 16µM* and SW480 rerep 5%.
For COC(=O)c1ccccc1NC(=O)N1CCc2ccc(NC(=O)c3ccccn3)cc2C1 the results were HT1080-NT tox -8%, MCF10A rereplic -14%, HT1080 IDH1KD tx 2%, KB-3-1 tox inconclusive, KB-V1 MDR tox inconclusive and SW480 rerep 18µM*.
Screening N#CC1CN(Cc2ccccc2)CN(Cc2ccccc2)C1 returned HT1080-NT tox -2%, MCF10A rereplic 15µM*, HT1080 IDH1KD tx 2%, KB-3-1 tox inactive, KB-V1 MDR tox inactive and SW480 rerep inconclusive.
Screening CCc1ccc(-n2c(=O)c3sc4ccccc4c3n(CC(=O)N(CC)Cc3ccccc3)c2=O)cc1 returned KB-3-1 tox inactive and KB-V1 MDR tox inactive.
`c1ccc(Nc2nc(NCc3ccco3)nc3nccnc23)cc1` gave HT1080-NT tox 18% and HT1080 IDH1KD tx 17%.
Screening O=C(CN1c2cccc3cccc(c23)S1(=O)=O)NC1CCCCC1 returned HT1080-NT tox 6%, MCF10A rereplic -8%, HT1080 IDH1KD tx 8%, KB-3-1 tox inactive, KB-V1 MDR tox 21µM* and SW480 rerep -15%.
For CSc1ccc(-c2nc3cccc(C)n3c2Nc2ccc3c(c2)OCO3)cc1 the results were KB-3-1 tox inactive and KB-V1 MDR tox inactive.
Screening COCCn1c(CCC(=O)Nc2ccc(OC)c(OC)c2)nc2cccnc21 returned KB-3-1 tox inactive and KB-V1 MDR tox inactive.
`COc1cc(/C=N/Nc2nc(C)nc3c2cnn3-c2ccccc2)ccc1O` gave HT1080-NT tox inconclusive, MCF10A rereplic inconclusive, HT1080 IDH1KD tx inconclusive, KB-3-1 tox inconclusive, KB-V1 MDR tox 8.2µM* and SW480 rerep 15µM*.
`O=C(Nc1cccc(Br)c1)c1ccc(Cl)c(S(=O)(=O)N2CCOCC2)c1` gave HT1080-NT tox 7.1µM*, MCF10A rereplic 18%, HT1080 IDH1KD tx 8%[9.24 µM], KB-3-1 tox inconclusive, KB-V1 MDR tox 4.6µM* and SW480 rerep 1%.
Screening CC(CCc1ccccc1)NC(=O)COc1cc(F)ccc1[N+](=O)[O-] (centres undefined) returned HT1080-NT tox -4%, MCF10A rereplic 6%, HT1080 IDH1KD tx 0%, KB-3-1 tox inactive, KB-V1 MDR tox inactive and SW480 rerep 6%.
Screening O=C(Nc1ccc(O)c2c(=O)cc(-c3ccccc3Cl)oc12)c1ccccc1Cl returned HT1080-NT tox -8%, MCF10A rereplic 4%, HT1080 IDH1KD tx 0%, KB-3-1 tox inactive, KB-V1 MDR tox inactive and SW480 rerep 33%.
